Screening data deposited in PubChem BioAssay by National Center for Advancing Translational Sciences (NCATS).
AID923: qHTS Assay for Allosteric/Competitive Inhibitors of Caspase-1: Spectroscopic Profiling in AFC Spectral Region | compound fluorescence, AFC spectral region (405/520 nm) | Potency, µM (top dose mostly 57.5 µM), without a hit: at the top dose fluorescence increase, usual class: activators | 75,000 compounds, 1.1% hits; further: potency means the concentration at half of the fitted maximal effect; 0% is about no effect
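Baseline compound fluorescence (AFC region, 405 nm ex/520 nm em) taken from the intercept of kinetic reads with 50 nM caspase-1 and 5 uM Ac-WEHD-AFC; normalized to an on-plate AFC standard curve; compounds titrated up to 57 uM.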
HSD17B inh: inhibitors of human HSD17B10 dehydrogenase; Q99714; recombinant HSD17B10, NADH fluorescence kinetic; Potency, µM (doses to about 57.1 µM), inactives show at the top dose activity change, negative = inhibition, actives largely listed as inhibitors; 75,000 compounds, 7.6% hits; AID 893;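 further: the protocol describes HADH2 (HSD17B10) and not the HSD17B4 of the title; potency means the concentration at half of the fitted maximal effect; on the % scale 0 is the no-effect control and ±100 the full control effect; nearly all actives have a fitted effect of over 70% in size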
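Activity followed as NADH fluorescence increase (ex 360, em 450 nm) every 30 seconds for 4 min, using final 90 uM beta-hydroxybutyryl CoA and 1 mM NAD+. Recombinant His-tagged enzyme, 20 nM, pH 9.0 Tris buffer, 15 min compound preincubation.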
HADH2 inh: HADH2 (human) dehydrogenase inhibition; Q99714; recombinant HADH2, NADH fluorescence, beta-hydroxybutyryl-CoA; Potency, µM (series often up to 57.1 µM), for the others: top-dose activity change, negative = inhibition, usual class: inhibitors; 73,000 compounds, 3.4% hits; AID 886; further: potency means the concentration at half of the fitted maximal effect; on the % scale 0 is the no-effect control and ±100 the full control effect; nearly all actives have a fitted effect of over 60% in size
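20 nM HADH2 + cpd, 15 min RT; add 1 mM NAD+/90 uM beta-hydroxybutyryl-CoA; kinetic fluorescence 360/450 nm, 4 min. Tris-HCl pH 9.0, 0.01% Tween-20.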
4MU fluor: compound fluoresces in the 4-MU spectral region | compound autofluorescence, 340/450 nm, 4-MU equivalents; stronger effect = higher value | max dye-equivalent concentration, M | 59,000 compounds, 11% hits; in the data active means max dye-equivalent concentration above about 10 nM; inconclusive means mostly about 1.1 nM to 9.6 nM
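Compounds in 100 mM Tris, pH 8.0, incubated 15 min at room temperature, then fluorescence read at 340 nm excitation/450 nm emission. Signal converted to 4-MU dye-equivalent concentration using an on-plate six-point 4-MU standard curve.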
GBA mod: modulators of human glucocerebrosidase | P04062 | purified enzyme, resorufin glucoside fluorescence (screen aimed at inhibitors), 20 min | Potency, µM | 48,000 compounds, 1.1% hits; in the data active means potency below about 15 µM; inconclusive means mostly about 16 µM to 33 µM;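 further: potency means the concentration at half of the fitted maximal effect; the screen sought inhibitors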
Target sequence (P04062 whole entry, looked up): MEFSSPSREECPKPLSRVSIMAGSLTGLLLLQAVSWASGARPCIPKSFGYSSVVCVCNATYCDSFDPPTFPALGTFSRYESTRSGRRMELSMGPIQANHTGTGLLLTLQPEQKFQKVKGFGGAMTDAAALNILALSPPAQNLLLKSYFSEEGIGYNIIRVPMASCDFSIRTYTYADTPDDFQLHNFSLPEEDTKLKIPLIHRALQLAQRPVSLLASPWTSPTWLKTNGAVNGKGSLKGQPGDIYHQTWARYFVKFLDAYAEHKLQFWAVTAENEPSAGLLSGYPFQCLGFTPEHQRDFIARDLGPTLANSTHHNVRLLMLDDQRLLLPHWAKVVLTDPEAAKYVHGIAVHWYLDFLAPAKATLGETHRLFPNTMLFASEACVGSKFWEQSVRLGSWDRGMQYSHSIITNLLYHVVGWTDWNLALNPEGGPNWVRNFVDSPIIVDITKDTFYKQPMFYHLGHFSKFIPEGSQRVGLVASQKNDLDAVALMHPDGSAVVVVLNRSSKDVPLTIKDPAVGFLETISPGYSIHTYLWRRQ
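Normal human glucocerebrosidase (0.2 nM final) was assayed with resorufin β-D-glucopyranoside (30 uM final) in 50mM citric acid/KH2PO4, 10mM sodium taurocholate, 0.01% tween-20, pH 5.9. Compounds were titrated; fluorescence (Ex 548, Em 600) read after 20 min at RT.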
A350 autofl: A350 region autofluorescence; max dye-equivalent concentration, M; 59,000 compounds, 11% hits; Compound autofluorescence, 340/450 nm, Alexa 350 dye-equivalents; stronger effect = higher value; in the data active means max dye-equivalent concentration above about 10 nM; inconclusive means mostly about 1.1 nM to 9.6 nM
* marks the source's active call; other numbers are inactive results; [ ] = remark or other dose. Sampled rows, rich in hits. Any-hit rate of the full collection: about 13%. Unless noted, the call rests on the fitted dose curve; in most records, active means well fitted curve in the direction sought with a large enough effect; inconclusive means small, poorly fitted or top-dose-only effect, or another doubt; inactive means no such curve, though single readings can be large; an effect the other way counts as inactive or inconclusive.

For COC(=O)[C@H](Cc1ccccc1)NC(=O)C/C=C\[C@@H](C)[C@@H](CO)OC the results were AID923 -3.6%[11.5 µM], HSD17B inh 2.4%[11.4 µM] and HADH2 inh -2.8%[11.4 µM].
For S=C1N[C@H](c2ccccc2)N[C@H](c2ccccc2)S1 the results were AID923 -2.4%[11.5 µM], HSD17B inh -17.1%[11.4 µM], HADH2 inh inconclusive, 4MU fluor inactive and A350 autofl inactive.
`COc1ccccc1NC(=O)N(Cc1ccco1)Cc1cc2c(C)ccc(C)c2[nH]c1=O` gave AID923 -1.2%, HSD17B inh 31.6µM*, HADH2 inh -29.5%, 4MU fluor inactive, GBA mod >76.9 and A350 autofl inactive.
`Cc1cccc([C@@H]2CN(C)CCc3c2cc(O)c(O)c3Cl)c1` gave AID923 1.3%, HSD17B inh inconclusive, HADH2 inh 0.126µM*, 4MU fluor inactive and A350 autofl inactive.
`COc1cccc(-c2cc(C(=O)N/N=C/c3ccccc3O)[nH]n2)c1` gave AID923 1.1%, HSD17B inh 0.7% and HADH2 inh 23.1%.
Screening COC(=O)[C@@]1(Cc2ccc(OC)cc2)[C@H]2c3cc(C(=O)N4CCCC4)n(CCO)c3C[C@H]2CN1C(=O)c1ccccc1 returned AID923 2.1%, HSD17B inh 35.0% and HADH2 inh -8.2%.
Screening O=C(Nc1ccccc1C(=O)NCc1ccc(Cl)cc1)c1ccco1 returned AID923 -1.6%, HSD17B inh inconclusive, HADH2 inh 6.4%, 4MU fluor inactive, GBA mod >76.9 and A350 autofl inactive.
Screening COC(=O)CC1Oc2cc3oc4c5ccccc5oc(=O)c4c3cc2O1 (stereo not given) returned AID923 1.6% and HSD17B inh 25.1µM*.
`Cc1cc(C)nc(SCc2nnc(SCC(=O)Nc3ccccc3C)n2Cc2ccco2)n1` gave AID923 1.2%, HSD17B inh -10.3%, HADH2 inh 5.4%, 4MU fluor inactive, GBA mod >76.9 and A350 autofl inactive.
`CC(=O)NC(Cc1ccc(F)cc1)C(=O)NC1CCN(c2nnnn2-c2ccccc2)CC1` (stereo not given) gave AID923 -2.1%, HSD17B inh 6.4%, HADH2 inh -7.9%, 4MU fluor inactive, GBA mod 5.79* and A350 autofl inconclusive.
For c1csc(CNc2ncnc3ccc(-c4ccc5c(c4)OCO5)cc23)c1 the results were AID923 -0.3%, HSD17B inh 25.1µM*, HADH2 inh -14.8%, 4MU fluor inactive and A350 autofl inconclusive.
O=S1(=O)CCN2C=C(Br)C=C(Br)C2=N1 was read as AID923 0.3%, HSD17B inh inconclusive, HADH2 inh -5.6%, 4MU fluor 8.72e-08M*, GBA mod >76.9 and A350 autofl 1.14e-07M*.
CC(C)C(=O)Nc1ccc(NC(=O)c2cc3ccccc3o2)cc1 was read as AID923 -2.6%, HSD17B inh inconclusive, HADH2 inh -24.8%, 4MU fluor inconclusive, GBA mod 9.78* and A350 autofl inconclusive.
For Cc1ccc(S(=O)(=O)N2CCC(C(=O)N[C@@H](C)C(=O)Nc3ccc4c(c3)OCO4)CC2)cc1 the results were AID923 -0.8%, HSD17B inh -7.4%, HADH2 inh -8.7%, 4MU fluor 2.08e-08M*, GBA mod >76.9 and A350 autofl 2.29e-08M*.
N=c1n(CCO)c2ccccc2n1CCOc1ccccc1 was read as AID923 0.5%, HSD17B inh 9.7%, HADH2 inh 13.5%, 4MU fluor inactive, GBA mod 6.02* and A350 autofl inactive.
For CC(C)C(=O)Nc1cccc(NC(=O)CCN2C(=O)c3ccccc3S2(=O)=O)c1 the results were AID923 -1.2%, HSD17B inh -8.2%, HADH2 inh 7.1%, 4MU fluor inconclusive, GBA mod >76.9 and A350 autofl inconclusive.
For COC(=O)[C@@]1(Cc2ccc(OC)cc2)[C@H]2c3cc(C(=O)N4CCCC4)n(CCN4CNCC4=O)c3C[C@H]2CN1C(=O)c1ccccc1 the results were AID923 -1.0%, HSD17B inh -6.1% and HADH2 inh 5.2%.
For CCCCOc1ccc(C(=O)Nc2ccncc2)cc1 the results were AID923 -0.1%, HSD17B inh -3.0%, HADH2 inh 6.2%, 4MU fluor inactive, GBA mod 6.2* and A350 autofl inactive.
`CCOC(=O)C1=C(c2ccccc2)N2CCN=C2S1` gave AID923 -0.7%, HSD17B inh 4.7%, HADH2 inh -4.4%, 4MU fluor inactive, GBA mod >76.9 and A350 autofl inactive.
CN(C)c1cc(-c2cccc(NS(C)(=O)=O)c2)ncn1 was read as AID923 0.4%, HSD17B inh 25.1µM*, HADH2 inh 0.0%, 4MU fluor inactive and A350 autofl inactive.
For COc1[nH]c2ccc(F)cc2c1C(=O)OCC1CCN(CCNS(C)(=O)=O)CC1 the results were AID923 1.1%, HSD17B inh 8.3%, HADH2 inh 10.4%, 4MU fluor inactive and A350 autofl inactive.
`O[C@@](CCN1CCCCC1)(c1ccccc1)[C@@H]1C[C@H]2C=C[C@@H]1C2` gave AID923 0.6%[25.7 µM], HSD17B inh 0.5%[25.6 µM], HADH2 inh -5.8%[25.6 µM], 4MU fluor inconclusive and A350 autofl inconclusive.
For CC(O)c1nc2ccccc2n1Cc1nnc(-c2ccc(Cl)cc2)o1 (stereo not given) the results were AID923 0.3%, HSD17B inh 2.9%, HADH2 inh 9.2%, 4MU fluor inactive, GBA mod >76.9 and A350 autofl inconclusive.
CC(C)NC(=O)N1CCC2(CC1)CCN(C(=O)c1cccc(F)c1)CC2 was read as AID923 2.7%, HSD17B inh 2.9%, HADH2 inh 0.8%, 4MU fluor inactive and A350 autofl inactive.
`CCCCC(=O)OCC(=O)Nc1ccc(OC(F)F)cc1` gave AID923 -0.6%, HSD17B inh 0.5%, HADH2 inh -13.6%, 4MU fluor 2.01e-07M*, GBA mod inconclusive and A350 autofl 1.9e-07M*.
`CCOC(=O)N1CCN(C(=O)c2cnn3c(C)c(Cc4ccc(C)cc4)c(C)nc23)CC1` gave AID923 0.1%, HSD17B inh 15.8µM*, HADH2 inh inconclusive, 4MU fluor 1.94e-08M*, GBA mod >76.9 and A350 autofl 1.93e-08M*.
For CCCC(=O)N1CCN(c2ccc(NC(=O)c3cc4ccccc4o3)cc2)CC1 the results were AID923 -1.3%, HSD17B inh 10.3%, HADH2 inh 4.8%, 4MU fluor inactive, GBA mod >76.9 and A350 autofl inactive.
For COC(=O)[C@@]1(Cc2ccc(F)cc2)[C@H]2c3cc(C(=O)N4CCCC4)n(CCc4ccc(O)c(O)c4)c3C[C@H]2CN1C(=O)c1ccccc1 the results were AID923 -1.4%, HSD17B inh 20µM* and HADH2 inh 15.8µM*.
